# Laboratory results as given in PubChem BioAssay AID2449 (National Center for Advancing Translational Sciences (NCATS), 2010).
# The list shows a part of the results. Records with an inconclusive call do not appear. Active and inactive are the calls of the source. Calls follow the shape of the full dose curve.
# Biological target: Peroxisome proliferator-activated receptor gamma (Homo sapiens) (UniProt P37231)
# Assay: PPAR gamma Selectivity Assay For Inhibitors of the Interaction of Thyroid Hormone Receptor and Steroid Receptor Coregulator 2
# Conditions: PPARg LBD / Texas Red DRIP-2 peptide, fluorescence polarization, 3 h
# From the text: NIH Molecular Libraries Probe Production Network [MLPCN] NIH Chemical Genomics Center [NCGC] MLPCN Grant: DK058080 Assay Provider: R. Kip Guy, St. Jude Children's Research Hospital NCGC Assay Overview: Thyroid receptor (TR) regulates many homeostatic processes including basal metabolism, cardiovascular function, body weight, and lipid trafficking. TR modulators are potential therapeutics for obesity and hyperlipidemias but current thyroid analogs have undesirable side effects, particularly cardiac stimulation. This secondary assay characterized compounds identified in the qHTS for Inhibitors of the Interaction of Thyroid Hormone Receptor and Steroid Receptor Coregulator 2 (PubChem AID 1485) for selectivity against PPAR gamma. […] Small molecule inhibitors that block the interaction of PPAR and DRIP-2 are detected by a decrease in fluorescence polarization. […]
# NCGC Assay Protocol Summary: Twenty uL/well 2 uM PPAR gamma and 10 nM Tx-DRIP-2 peptide in protein buffer (20 mM TRIS, pH 7.5, 100 mM NaCl, 0.01% NP-40, 20 uM roziglitazone, and 4% DMSO) was dispensed into black solid 384-well plates (Costar 3710) using a Biomek FX (Beckman Coulter) liquid handling system. […] The plates were read by an Envision (Perkin Elmer) to detect Texas Red polarization of Tx-DRIP-2 (555 nm excitation and 632 nm emission).
# Peroxisome proliferator-activated receptor gamma (Homo sapiens), sequence (P37231 whole entry, looked up): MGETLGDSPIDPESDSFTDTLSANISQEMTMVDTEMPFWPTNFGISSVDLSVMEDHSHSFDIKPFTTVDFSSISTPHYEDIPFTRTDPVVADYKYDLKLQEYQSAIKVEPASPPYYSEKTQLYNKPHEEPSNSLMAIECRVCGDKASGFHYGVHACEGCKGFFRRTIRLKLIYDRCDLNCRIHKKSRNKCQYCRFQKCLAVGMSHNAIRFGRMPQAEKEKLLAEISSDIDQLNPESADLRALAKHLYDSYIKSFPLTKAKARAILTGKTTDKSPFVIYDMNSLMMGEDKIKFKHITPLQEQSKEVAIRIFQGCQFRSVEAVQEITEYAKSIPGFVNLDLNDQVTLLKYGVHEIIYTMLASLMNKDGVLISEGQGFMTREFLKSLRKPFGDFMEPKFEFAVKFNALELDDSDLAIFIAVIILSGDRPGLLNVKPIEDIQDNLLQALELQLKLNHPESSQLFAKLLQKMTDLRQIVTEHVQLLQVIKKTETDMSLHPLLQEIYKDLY
row,Structure (SMILES),outcome
1,O=C(COC(=O)c1cccc([N+](=O)[O-])c1)NC1C2CC3CC(C2)CC1C3 (stereo unspecified),inactive
